Assay [1] in a line: qHTS assay for small molecules that induce genotoxicity in human embryonic kidney cells expressing luciferase-tagged ATAD5 (AID 651632). Also: nearly all actives have a fitted effect of over 15% in size. Also: potency is read from the fitted curve at half-maximal effect. Summed up:
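HEK293T cells carrying a luciferase reporter tagged to ATAD5 were exposed to compound or DMSO vehicle for 16 hr at 37C, 5% CO2. Amplite was added, and after 30 min at room temperature luciferase activity was read as a marker of ATAD5 induction.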
(In general: qHTS replaces the single test concentration by a dilution series.)

Assay [2] is described as follows: qHTS assay for small molecule agonists of the p53 signaling pathway - cell viability (AID 651633; calls by dose curve; also: nearly all actives have a fitted effect of over 30% in size; also: potency is read from the fitted curve at half-maximal effect). Summed up:
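Viability counter-read: CellTiter-Glo luminescence (30 min, room temperature) in the same p53RE-bla plates. These plates had been exposed to compounds for 16 h at 37 C.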

A short description of assay [3]: qHTS assay for small molecules that induce genotoxicity in human embryonic kidney cells expressing luciferase-tagged ATAD5 - cell viability (AID 651634; calls by dose curve; also: nearly all actives have a fitted effect of over 25% in size; also: potency is read from the fitted curve at half-maximal effect). Summed up:
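HEK293T cells expressing luciferase-tagged ATAD5 were exposed to compound or DMSO for 15.5 hr at 37C, 5% CO2. Viability was then read as live-cell protease activity by CellTiter-Fluor fluorescence after 30 min at 37C.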

Assay [4] is described as follows: qHTS assay for small molecule disruptors of the mitochondrial membrane potential - cell viability (AID 720634; calls by dose curve; also: nearly all actives have a fitted effect of over 20% in size; also: potency is read from the fitted curve at half-maximal effect). Summed up:
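HepG2 cells seeded overnight at 37 C, then exposed to compound or DMSO for 1 hr at 37 C, 5% CO2. m-MPI dye added, then CellTiter-Glo for 30 min at room temperature; viability read as ATP luminescence.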

A short description of assay [5]: qHTS assay for small molecule disruptors of the mitochondrial membrane potential (AID 720635). Also: potency is read from the fitted curve at half-maximal effect. Summed up:
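Mitochondrial membrane potential tracked with Mito-MPS dye, red aggregates (ex 540/em 590 nm) against green monomers (ex 490/em 535 nm). Compound treatment 1 hr at 37C, dye 30 min in HepG2.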

Assay [6] can be described thus: qHTS assay to test for compound auto fluorescence at 590 nm (red) in HepG2 cells (AID 720674). Also: % is scaled to controls: 0 for no effect and ±100 for the full control effect. In outline: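 Red autofluorescence (Ex/Em 540/590 nm, Rose Bengal sodium equivalents) was measured in HepG2 cells, 2,000 per well in MEM plus 10% FBS, plated overnight at 37 C. Readings were taken 1 hr after adding 23 nL compound or DMSO, at 37 C and 5% CO2.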
Assay [7] is described as follows: qHTS assay to test for compound auto fluorescence at 535 nm (green) in HepG2 cells (AID 720675). Also: % is scaled to controls: 0 for no effect and ±100 for the full control effect.
The nature of assay [8]: qHTS assay to test for compound auto fluorescence at 460 nm (blue) in HEK293 cells (AID 720678). Also: % is scaled to controls: 0 for no effect and ±100 for the full control effect. Summed up: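 Intrinsic compound fluorescence is recorded in live HEK293 cultures after overnight incubation at 37C, 5% CO2, using excitation 405 nm and emission 460 nm. Values are referenced to triamterene.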
The nature of assay [9]: qHTS assay to test for compound auto fluorescence at 590 nm (red) in HEK293 cells (AID 720679). Also: % is scaled to controls: 0 for no effect and ±100 for the full control effect. In outline: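 Red autofluorescence, HEK293 cells: 2,000 cells/well; attach 4-5 hr 37C; add 23 nL cpd or DMSO; incubate o/n 37C 5% CO2; read Ex540/Em590; Rose Bengal sodium reference.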
A short description of assay [10]: qHTS assay to test for compound auto fluorescence at 535 nm (green) in HEK293 cells (AID 720680). Also: % is scaled to controls: 0 for no effect and ±100 for the full control effect.
The nature of assay [11]: qHTS assay to test for compound auto fluorescence at 460 nm (blue) in HEK293 cell free culture (AID 720681). Also: % is scaled to controls: 0 for no effect and ±100 for the full control effect. In outline: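 Blue fluorescence (Ex 405/Em 460 nm, triamterene-equivalent) was read immediately after pin transfer of compound or DMSO into medium (DMEM, 10% FBS) without cells.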
A short description of assay [12]: qHTS assay to test for compound auto fluorescence at 535 nm (green) in HEK293 cell free culture (AID 720682). Also: % is scaled to controls: 0 for no effect and ±100 for the full control effect. In outline:
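Read-out: 485/535 nm fluorescence intensity, calibrated against fluorescein. Medium only (DMEM + 10% FBS, no cells); test compound or DMSO vehicle added by pintool before plate reading.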

Assay [13] in a line: qHTS assay to test for compound auto fluorescence at 590 nm (red) in HEK293 cell free culture (AID 720683). Also: % is scaled to controls: 0 for no effect and ±100 for the full control effect. In outline: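 Red-channel autofluorescence of compounds in culture medium (DMEM, 10% FBS), no cells, measured at 540/590 nm. Rose Bengal sodium is the reference fluorophore for equivalence.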
Assay [14] is described as follows: qHTS assay to test for compound auto fluorescence at 460 nm (blue) in HepG2 cell free culture (AID 720685). Also: % is scaled to controls: 0 for no effect and ±100 for the full control effect. Summed up:
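Compound (23 nL) or DMSO pinned into cell-free MEM with 10% FBS; blue fluorescence read at 405/460 nm excitation/emission, expressed as auto-fluorescence equivalency to triamterene.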

Assay [15] in a line: qHTS assay to test for compound auto fluorescence at 535 nm (green) in HepG2 cell free culture (AID 720686). Also: % is scaled to controls: 0 for no effect and ±100 for the full control effect.
Assay [16] is described as follows: qHTS assay to test for compound auto fluorescence at 460 nm (blue) in HepG2 cells (AID 720687). Also: % is scaled to controls: 0 for no effect and ±100 for the full control effect. Summed up: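 Blue-channel autofluorescence (Ex/Em 405/460 nm, triamterene-equivalent) was measured after 1 hr compound exposure at 37 C, 5% CO2. Cells were HepG2, plated overnight at 37 C in MEM plus 10% FBS.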
A short description of assay [17]: qHTS assay to test for compound auto fluorescence at 590 nm (red) in HepG2 cell free culture (AID 720684). Also: % is scaled to controls: 0 for no effect and ±100 for the full control effect. In outline: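 Plate contents were MEM with 10% FBS plus test compound or DMSO, no cells. Fluorescence was recorded with 540 nm excitation and 590 nm emission.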
Assay [18] can be described thus: qHTS assay for small molecule agonists of the p53 signaling pathway (AID 651631; calls by dose curve; also: % is scaled to controls: 0 for no effect and ±100 for the full control effect; nearly all actives have a fitted effect of over 15% in size). In outline: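 HCT-116 cells carrying a stable p53 response element–beta-lactamase reporter were plated, rested 5 h at 37 °C, then exposed to compound in DMSO for 16 h at 37 °C; reporter activity was read as FRET substrate fluorescence after 2 h at room temperature.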
Assay [19] deals with Glucocorticoid receptor (Homo sapiens) (UniProt P04150). Nature of the assay: qHTS assay to identify small molecule agonists of the glucocorticoid receptor (GR) signaling pathway (AID 720691; active = well fitted activation curve with a large enough effect in the signal ratio in the repeat runs, not every such curve was filed as active; inconclusive = weak or mixed curves, or effect the other way; inactive = no such curve, though single readings can be large or run the other way; the % refers to the signal ratio; also: % is scaled to controls: 0 for no effect and ±100 for the full control effect). As to conditions: GR-bla HeLa, beta-lactamase reporter ratio, 18 h; activation: at 62.4 µM (top of the series). Summed up:
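GR-bla HeLa cells (beta-lactamase reporter under glucocorticoid response element) were plated 4 h at 37 C/5% CO2, given compounds in DMSO, and incubated 18 h at 37 C. LiveBLAzer B/G FRET substrate was added for 2 h at room temperature, then fluorescence intensity read.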

Assay [20] has the same target. Nature of the assay: qHTS assay to identify small molecule antagonists of the glucocorticoid receptor (GR) signaling pathway (AID 720692; active = well fitted inhibition curve with a large enough effect in the signal ratio in the repeat runs, not every such curve was filed as active; inconclusive = weak or mixed curves, or effect the other way; inactive = no such curve, though single readings can be large or run the other way; the % refers to the signal ratio; also: potency is read from the fitted curve at half-maximal effect). Summed up:
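GR-bla HeLa cells (beta-lactamase reporter under glucocorticoid response element) were pre-plated 4 h at 37 C, treated with compounds plus 5 nM dexamethasone (final) for 18 h, then read by LiveBLAzer B/G FRET fluorescence after 2 h.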

Molecules are shown by their SMILES. “And” between values parts separate entries of the source, which are not always exact repeats. Equal values may be shown once. The source made the active and inactive calls. Unless noted, calls follow the shape of the dose curve; as a rule, active = well fitted curve in the direction sought with a large enough effect in the repeat runs; inconclusive = weak or mixed curves; inactive = no such curve, though single readings can be large; an effect the other way counts as inactive or inconclusive.

Sequence of Glucocorticoid receptor (Homo sapiens) (P04150 whole entry, looked up): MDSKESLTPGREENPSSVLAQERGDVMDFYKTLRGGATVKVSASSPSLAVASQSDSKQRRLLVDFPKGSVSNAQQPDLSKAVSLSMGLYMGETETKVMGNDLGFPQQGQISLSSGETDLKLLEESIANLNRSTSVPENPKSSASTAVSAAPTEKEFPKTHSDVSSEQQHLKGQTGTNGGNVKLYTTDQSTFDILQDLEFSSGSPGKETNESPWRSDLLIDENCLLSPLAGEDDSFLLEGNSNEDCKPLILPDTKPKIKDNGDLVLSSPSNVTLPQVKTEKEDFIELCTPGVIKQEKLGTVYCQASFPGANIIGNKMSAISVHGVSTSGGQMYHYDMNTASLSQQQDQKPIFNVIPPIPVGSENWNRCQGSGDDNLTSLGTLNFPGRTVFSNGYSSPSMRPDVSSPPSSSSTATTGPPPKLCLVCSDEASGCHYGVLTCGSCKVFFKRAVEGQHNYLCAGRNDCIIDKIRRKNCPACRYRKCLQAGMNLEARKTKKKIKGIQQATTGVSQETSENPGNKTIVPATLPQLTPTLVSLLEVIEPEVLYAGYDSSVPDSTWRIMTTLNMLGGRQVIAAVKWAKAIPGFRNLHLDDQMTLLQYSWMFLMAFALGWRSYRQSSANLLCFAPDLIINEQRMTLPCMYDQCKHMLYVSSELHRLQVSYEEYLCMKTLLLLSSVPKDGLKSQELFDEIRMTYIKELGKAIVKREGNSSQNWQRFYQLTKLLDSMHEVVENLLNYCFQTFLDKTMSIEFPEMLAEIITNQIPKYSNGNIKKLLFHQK

As for `CC[C@H](C)[C@H]1O[C@]2(C=C[C@@H]1C)C[C@@H]1C[C@@H](C/C=C(\C)[C@@H](O[C@H]3C[C@H](OC)[C@@H](O[C@H]4C[C@H](OC)[C@@H](NC)[C@H](C)O4)[C@H](C)O3)[C@@H](C)/C=C/C=C3\CO[C@@H]4[C@H](O)C(C)=C[C@@H](C(=O)O1)[C@]34O)O2`, the Potency entry in [1], in [7], in assay [8], in [11], in assay [14] and in assay [15] was “inactive” in each case. The Potency result in assay [16] was “inactive”. Besides, the Potency in assay [2] was 10.9 µM (active); in [3], 17.2 µM (active); in assay [4], 30.6 µM (active); in assay [5], 6.86 µM (active). The compound was called inactive in assay [6], in assay [9], in assay [10], in [12] and in assay [13].
On to `CCC(OC(C)=O)C(CC(C)NC)(c1ccccc1)c1ccccc1` (stereo not drawn), for which the Potency result in [1], in assay [3], in [4], in assay [7], in assay [8] and in assay [11] was “inactive” each time. In addition, the Potency result in assay [14], in assay [15] and in assay [16] was “inactive” each time. In addition, the Potency was 69.2 µM (active) in assay [2] and 49 µM (active) in assay [5]. Further, the call in assay [9], in assay [10], in assay [12], in assay [13] and in [17] was inactive.
Consider `Fc1ccc(C(OCCN2CCN(CCCc3ccccc3)CC2)c2ccc(F)cc2)cc1`, for which the Potency entry in [1], in assay [4], in assay [7], in assay [8], in [11] and in assay [14] was “inactive” throughout. Also, the Potency result in [15] and in assay [16] was “inactive” in each case. Also, the results for the Potency in assay [2] and in [3] were 26.6 µM (active) and 29.8 µM (active), respectively. In addition, the call in assay [6], in assay [10], in assay [12], in assay [13] and in assay [17] was inactive.
Regarding `O=C1C[C@@H]2OCC=C3CN4CC[C@]56c7ccccc7N1[C@H]5[C@H]2[C@H]3C[C@H]46`, the Potency entry in assay [18], in assay [3], in [4], in assay [5], in assay [7] and in [11] was “inactive” each time. Moreover, the Potency entry in assay [14], in assay [15] and in assay [16] was “inactive” in each case. Moreover, the outcome in [6], in assay [9], in assay [10] and in assay [12] was inactive.
Take `C=CCOC(=O)c1ccccc1N`: the Potency result in [1], in [2], in assay [3], in assay [4], in [5] and in assay [7] was “inactive” each time. The Potency entry in assay [8], in assay [11], in assay [14], in [15], in [16] and in assay [19] was “inactive” throughout. The call in [6], in assay [9], in assay [10], in assay [12], in assay [13] and in [17] was inactive.
Turning to `Clc1ccc(C(c2ccc(Cl)cc2)C(Cl)Cl)cc1`, the Potency entry in [1], in assay [3], in [4], in assay [7], in assay [8] and in assay [11] was “inactive” each time. In addition, the Potency result in assay [14], in assay [15] and in [16] was “inactive” each time. In addition, the Potency was 62.1 µM (active) and 61.1 µM (active) in assay [2]; 9.85 µM (active) and 9.69 µM (active) in assay [5]; 24.9 µM (active) in assay [20]. Moreover, the call in assay [6], in assay [10], in [12], in [13] and in assay [17] was inactive.
As for `CN(C)C(=S)SSC(=S)N(C)C`, the Potency in [1] is 19.1 µM (active); in assay [2], 29.8 µM (active) and 26.9 µM (active) and 27.3 µM (active); in [3], 6.68 µM (active) and 26.9 µM (active); in assay [5], 335 nM (active) and 30.2 µM (active) and 54.5 nM (active). For the same compound, the Potency result in [4], in assay [7], in assay [8], in assay [11], in assay [14] and in assay [15] was “inactive” throughout. In addition, the Potency result in assay [16] is “inactive”. The call in assay [6], in [9], in [10], in assay [12], in assay [13] and in [17] was inactive. Besides, the activation in assay [19] was -15.4% [inconclusive] (active) and -4.77% [inconclusive] (active).

(Values after PubChem BioAssay (Tox21).)
